# Source: PubChem
# TrxR1 inh: blocks rat thioredoxin reductase 1; recombinant rTrxR1, NADPH fluorescence consumption, selenite substrate; Potency, µM (highest dose often 114 µM), inactives show at the top dose activity change, negative = inhibition, usual class: inhibitors; actives 1% (n = 390,000); AID 588453; further: potency means the concentration at half of the fitted maximal effect; on the % scale 0 is the no-effect control and ±100 the full control effect; nearly all actives have a fitted effect of over 65% in size
#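 Rat TrxR1 (90 nM in the dispensed reagent) was pre-reduced with 400 uM NADPH for 5 min at room temperature, then incubated with compound for 15 min. After 400 uM selenite was added, NADPH fluorescence (Ex 340/Em 450 nm) was followed for 8 min.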
# Giardia kill: Giardia lamblia killing | Giardia lamblia trophozoite viability | activity change, % at 7.66 µM, hits read low | actives 0.15% (n = 340,000); in the data active means activity change below about -80%; inconclusive means between about -30% and that limit;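 further: parasites exposed to compound for two days anaerobically before the ATP read; on the % scale 0 is the no-effect control and ±100 the full control effect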
#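 Media and compound were dispensed first, then trophozoites at 100 cells/well; plates sat 48 hrs at 37 deg C without oxygen before ATP luminescence reagent was added and read after 15-30 min at room temperature.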
# mIDH1 inhibitor: human IDH1 R132H inhibition. O75874. IDH1-R132H enzyme, NADPH consumption, diaphorase/resazurin fluorescence. Potency, µM (top dose mostly 76.6 µM), for inactives: top-dose activity change, negative = inhibition, most hits filed as inhibitors. actives 0.093% (n = 390,000). AID 602179; further: potency means the concentration at half of the fitted maximal effect; on the % scale 0 is the no-effect control and ±100 the full control effect; nearly all actives have a fitted effect of over 65% in size
# Target sequence (O75874 whole entry R132H, stated change not applied): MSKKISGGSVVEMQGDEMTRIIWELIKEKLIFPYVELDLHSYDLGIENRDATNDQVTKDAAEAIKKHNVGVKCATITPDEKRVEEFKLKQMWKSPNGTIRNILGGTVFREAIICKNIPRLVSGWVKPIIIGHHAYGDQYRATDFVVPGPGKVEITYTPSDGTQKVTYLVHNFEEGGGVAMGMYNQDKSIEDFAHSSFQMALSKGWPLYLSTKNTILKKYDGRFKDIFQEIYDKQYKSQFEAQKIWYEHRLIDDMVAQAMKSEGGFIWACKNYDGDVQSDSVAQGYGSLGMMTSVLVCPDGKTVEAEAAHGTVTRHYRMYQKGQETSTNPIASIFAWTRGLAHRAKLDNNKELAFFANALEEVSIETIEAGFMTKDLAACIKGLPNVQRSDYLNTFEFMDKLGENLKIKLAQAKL
#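 IDH1-R132H (0.5 ug/mL) preincubated 30 min with compound, then NADPH (0.016 mM) and alpha-KG (2 mM) added; 80 min at RT, pH 7.5. Remaining NADPH coupled via diaphorase/resazurin to fluorescence (540/590 nm); concentration-response curves normalized to no-enzyme control.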
# TrxR1 substrate: substrates of rat thioredoxin reductase 1 | O89049 | purified TrxR1 substrate turnover, NADPH consumption readout | Potency, µM (highest dose often 114 µM), inactives show top-dose activity change, negative = substrate turnover | actives 0.01% (n = 390,000); further: potency means the concentration at half of the fitted maximal effect; on the % scale 0 is the no-effect control and ±100 the full control effect; nearly all actives have a fitted effect of over 50% in size
#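 Rat TrxR1, dispensed at 90 nM, was prereduced with 400 uM NADPH (final) for 5 min at ~22 deg C, then incubated with compound 15 min before 400 uM selenite. A first-read NADPH fluorescence drop versus no-compound background flagged substrates.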
# IL-2 act: activates IL-2 in a cell-based reporter assay. IL-2 activation reporter assay, cell-based qHTS; stimulated with anti-CD3/CD4/CD28 beads; in transgenic mouse T cells. activation, % (series mostly up to about 46 µM). actives 0.065% (n = 360,000); in the data active means activation above about 50%; inconclusive means mostly about 30% to 49%; further: 0% is about no effect
#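 First, unstimulated transgenic mouse T cells were exposed to compound for 60 min. Next, anti-CD3/anti-CD4-coated beads with anti-CD28 were added. Finally, after 18 h at 37 degrees C, EGFP and DsRed were imaged.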
# BRCA1 expr act: increases BRCA1 expression. MCF7-BRCA1-FFLuc reporter, luminescence, 48 h; response scale: scaled: vehicle 0%, 10 µM genistein 100%. Potency, µM (titrated, usually from 46.1 µM), inactives show at the highest dose activation, usual class: activators. actives 1.1% (n = 380,000); further: potency means the concentration at half of the fitted maximal effect; nearly all actives have a fitted effect of over 80% in size
#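 Using MCF7 cells harboring a BRCA1 firefly luciferase reporter, plated 2 h before compound pinning, the screen measured luminescence after 48 h incubation. Responses were normalized to DMSO and 10 microM genistein, then fitted for concentration-effect.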
# Active calls of the source: *; ? = inconclusive; · = no result shown; [ ] = remark or other dose. Shown are actives, neighbours in structure and some others; about 2.2% of the full set was active somewhere. Unless noted, the call rests on the fitted dose curve; in most records, active means well fitted curve in the direction sought with a large enough effect; inconclusive means small, poorly fitted or top-dose-only effect, or another doubt; inactive means no such curve, though single readings can be large; an effect the other way counts as inactive or inconclusive.
SMILES,TrxR1 inh,Giardia kill,mIDH1 inhibitor,TrxR1 substrate,IL-2 act,BRCA1 expr act
Cc1c(/C=C/C(=O)c2ccc(C(C)C)cc2)cnn1C,18%,-2,20%,-5%,-5,11µM*
CC(=O)Nc1ccc(C(=O)Nc2nc(-c3ccccn3)cs2)cc1,50µM*,3,4%,-4%,0,0%
Cc1cccc(NC(=O)CSc2nnc(-c3cccs3)o2)c1,11%,·,16%,0%,·,·
O=[N+]([O-])c1c(NCCCO)cc(SCc2ccco2)c2nonc12,14µM*,7,0%,-14%,-4,-51%
O=[N+]([O-])c1ccc(CN2CCN(c3ccc(F)cc3)CC2)o1,-23%,?,-1%,1%,0,12%
CCN(CC)c1ccc(/C=C/c2sc3ccccc3[n+]2CCCCI)cc1,?,·,·,-8%,·,-52%
COc1ccc(-n2c(SCc3ccccc3F)nc3c([nH]c4ccccc43)c2=O)cc1,35%[57.1 µM],·,0%,2%[57.1 µM],·,19%
CC(=O)C(C)Oc1ccc2c3c(c(=O)oc2c1)CCCC3 (stereo not given),21%[57.1 µM],2,2%,40%[57.1 µM],-3,11µM*
NS(=O)(=O)c1ccc(NC(=O)c2nc(S(=O)(=O)Cc3ccccc3F)ncc2Cl)cc1,3.5µM*,·,·,4%,·,17%
CNc1nc(-c2ccc3c(c2)CCN3C(=O)c2ccccc2C)cs1,-6%,15,5%,-5%,-2,2µM*
COC(=O)c1sc(NC(=O)c2oc3ccccc3c2C)nc1C,12%,35,4%,26%,1,7.1µM*
COc1ccc2c(c1)CC/C(=C/c1ccco1)C2=O,7%[57.1 µM],-11,10%,-1%[57.1 µM],-6,3.5µM*
CCOC(=O)c1c(N)sc(=S)c2c1CCC2,71µM*,-13,-1%,-14%,0,-38%
CCOC(=O)c1c(C)[nH]c(C=Nc2ccc(OC)cc2)c1O,9%[57.1 µM],-8,-1%,-18%,1,6.3µM*
COc1ccc(C2C(CC(=O)O)=C(O)C(=O)N2c2ccccc2)cc1 (stereo not given),32µM*,-20,1%,3%,2,7%
Cc1ccc(C(=O)N2CCCCC2)cc1NC1=C(Cl)C(=O)N(Cc2ccccc2)C1=O,23%,2,6%,3%,-1,-90%
CCCCC1=CC2=C(c3ccco3)C(=O)C(C)(OC(=O)c3ccc(OC)cc3)C(=O)C2=CN1CCOC (stereo not given),?,9,-15%,-9%,0,-15%
Cc1ccc(Cn2c(=S)[nH]c3ccc(N4CCOCC4)cc3c2=O)o1,4.5µM*,-2,6%,5%,-3,34%
CC(C)Oc1ccc(C(=O)NC2CCCCC2)cc1,13%[57.1 µM],-5,7%,10%[57.1 µM],-2,4.5µM*
Cc1nnc(N2CCC(C(=O)NCCC(C)C)CC2)c2nn(-c3ccc(Cl)cc3)c(C)c12,26%,·,7%,19%,·,·
CCn1c(SCC(=O)NCc2ccco2)nnc1-c1cccs1,14µM*,4,7%,3%,2,4%
Cc1ccc(C2C(C#N)=C(N)SC(N)=C2C#N)c(C)c1,2.8µM*,-8,-1%,-4%,5,-7%
O=C(Cc1cccs1)N/N=C/C(Cl)=C/c1ccccc1,15%[57.1 µM],-14,5%,-2%[57.1 µM],1,5.6µM*
c1ccc(COc2ccc(CNCc3cccnc3)cc2)cc1,29%[57.1 µM],13,1%,8%[57.1 µM],3,10µM*
Cc1ccccc1-n1c2nc(=O)n(C)c(=O)c-2cc2ccccc21,5%[57.1 µM],2,10%,76%[57.1 µM],0,-23%
SMILES,TrxR1 inh,Giardia kill,mIDH1 inhibitor,TrxR1 substrate,IL-2 act,BRCA1 expr act
COc1cc(OC)c(OC)cc1/C=C1/Cc2ccccc2C1=O,1%,0,0%,-1%,126*,-56%
CC(C)c1cc(C(=O)Nc2ccc3c(c2)OCO3)no1,41%,-19,17%,6%,-4,50%
COc1ccc(Cl)cc1NC(=O)Cn1nc(Cc2ccncc2)c2ccccc2c1=O,21%,·,3%,1%,·,·
Cc1ccc(C(=O)/C=C/c2ccc(-c3ccc(C)cc3)o2)cc1,18µM*,0,0%,-9%,-1,-3%
CCOc1ccccc1CNS(=O)(=O)c1ccc2c(c1)CCCN2C(C)=O,17%[57.1 µM],·,7%,1%[57.1 µM],·,·
COc1cccc2cc(CC(=O)c3ccccc3)c(=O)oc12,17%,16,0%,4%,0,10µM*
O=C(NCC1CCCO1)c1ccc([N+](=O)[O-])o1 (stereo not given),-12%,?,1%,-2%,0,-53%
COc1ccc(NC(=O)c2ccccc2)c([N+](=O)[O-])c1,18%[57.1 µM],1,-5%,6%[57.1 µM],1,7.9µM*
CCOC(=O)CN1C(=O)S/C(=C/c2ccco2)C1=O,-3%[57.1 µM],24,1%,-15%,0,20%
Cc1c(/C=C/C(=O)c2ccccc2)cnn1C,-11%,-6,1%,-3%,-1,?
COc1ccc(OC)c(CNC(=O)c2ccccc2NC(=O)c2nsc3ccccc23)c1,12%[57.1 µM],·,-14%,7%[57.1 µM],·,·
Cc1cccc(OC(=O)c2snnc2C)c1C,23%,·,0%,-5%,·,·
NC(=O)C1CCN(c2nc(-c3cc4ccccc4o3)cs2)CC1,-1%,1,·,3%,-3,11µM*
COc1ccccc1C(=O)Nc1nc2n(n1)C(c1ccc(F)cc1)C=C(c1ccc(Cl)cc1)N2 (stereo not given),1%,·,-14%,-5%,·,·
CN1c2ccccc2C(C)(C)C12CC(CCl)=NO2 (stereo not given),25µM*,-2,4%,-2%[57.1 µM],-3,-13%
COCCNc1cc(N)c([N+](=O)[O-])cc1[N+](=O)[O-],6%[57.1 µM],-24,5%,-12%,-2,-20%
COc1ccc(NC(=O)Nc2ccc(OC)cc2)cc1,1%,-12,0%,-3%,-3,95%
Cc1cc(=O)[nH]c(Nc2c(C)n(C)n(-c3ccccc3)c2=O)n1,19%[57.1 µM],2,2%,6%[57.1 µM],1,2%
CCCn1[nH]cc(SC)c(=O)c1=O,2%,-8,2%,-2%,51*,14%
CCOc1ccc2nc(N3CCCC(C(=O)NCc4ccccc4OC)C3)sc2c1 (stereo not given),10%,·,-2%,4%,·,·
CNc1cncc(-c2cccc(O)c2)n1,·,·,·,·,0,23%
Cc1ccccc1CS(=O)(=O)c1ncc(Cl)c(C(=O)Nc2nnc(C(C)C)s2)n1,7.1µM*,·,-1%,2%,·,·
Cc1nc(-c2cccc(NC(=O)Nc3ccc([N+](=O)[O-])cc3)c2)no1,14%[57.1 µM],·,5%,1%[57.1 µM],·,-58%
O=C(NCCOc1ccccc1Cl)c1ncn[nH]1,2%[57.1 µM],7,-2%,8%[57.1 µM],-4,1%
